Hit rate of the full screen: of about 1,200 compounds, about 170 (14%) were called active. No rule for the calls is given here. Only a sample is shown. Potency and affinity values are given separately.
Test: twin-arginine translocation blockade, bacterial reporter – cherry-pick, set 2, plate reader, dose response (AID 504941)
Settings: E. coli Tat transport reporter; series mostly up to 38 µM; activity change, negative = inhibition: at the top concentration

Activity change, negative = inhibition, inactive:
CCn1c2ccc(C)cc2c2nnc(SCCN3CCOCC3)nc21 5%
COC(=O)c1ccc(NC(=O)N2CCC(O)(c3cccnc3)CC2)cc1 9.11%
Cc1ccc(/C=C2/C(=N)N3N=C(CC(=O)N4CCCC4)SC3=NC2=O)o1 15.6%
COC(=O)c1c(NC(=O)CCN2CCOCC2)sc2c1CCCC2 1.23%
COc1ccc(CCN=C(N)NS(=O)(=O)c2cccs2)cc1 -3.98%
COc1cc(SC)ccc1C(=O)OCC(=O)NC(=O)NC(C)C -25.9%
COc1cccc(NC(=O)Nc2cnccn2)c1 -11.9%
O=C(N/C(=C/c1cccc([N+](=O)[O-])c1)C(=O)N1CCOCC1)c1ccc(Br)cc1 14.1%
Cn1cccc1CNCC(O)c1ccccc1 (stereo unspecified) -0.896%
CC(Sc1nnc(-c2ccccc2F)n1C1CC1)C(=O)NCc1ccco1 (stereo unspecified) 20.6%
CC1CCN(c2ccc(C(=O)NCc3ccco3)cc2[N+](=O)[O-])CC1 24%
N#Cc1cccc(Nc2c3c(nc4ccccc24)CCCC3)c1 31%
O=S(=O)(c1cc(Cl)cc(Cl)c1O)N1CCC2(CC1)OCCO2 -7.76%
CS(=O)(=O)c1ccc(Cl)c(NC(=O)COC(=O)CCc2c[nH]c3ccccc23)c1 -2.31%
CCS(=O)(=O)c1ccc(NC(=O)c2ccccc2Cl)c(O)c1 -5.3%
Nc1ccn(CC(=O)N2CCN(c3ccccn3)CC2)c(=O)n1 8.72%
NC(=O)c1ncn([C@@H]2O[C@H](CNCc3cccn3-c3ccncc3)[C@@H](O)[C@H]2O)n1 5.2%
O=C(NCc1ccc2c(c1)OCO2)c1c(O)c2cccc3c2n(c1=O)CCC3 -10.3%
Cc1nc(NC(=O)c2ccco2)sc1-c1csc(Nc2ccc(Cl)cc2)n1 -28.1%
Cc1ccc(SCc2noc(C(=O)NC(C)C)c2C(=O)O)cc1C 22.1%
CCCCNC(=O)NNC(=O)c1ccc(F)cc1 3.97%
O=C(O)C1C(=O)NCC1c1ccccc1 (stereo unspecified) 5.39%
Cc1ccc(C(=O)N/C(=C\c2cn(S(=O)(=O)N(C)C)c3ccccc23)C(=O)NCCCN2CCOCC2)cc1 -3.49%
COc1ccc(Nc2nc(NCCO)nc(OC)n2)cc1 12.2%
CCOC(=O)CC(NC(=O)c1cccc2c1C(=O)N(Cc1cccnc1)C2)c1ccc(OCC)c(OC)c1 (stereo unspecified) 22.5%
OC1(c2ccccc2Cl)NN=C2CCCCCN21 (stereo unspecified) 2.37%
Cc1nc2ccccn2c1/C(O)=C1\C(=O)C(=O)N(CCN(C)C)C1c1ccco1 (stereo unspecified) -13.9%
COc1ccccc1N1C(=NC(=O)CCc2ccccc2)SC2CS(=O)(=O)CC21 (stereo unspecified) 1.05%
COc1ccc(Cc2nnc(NS(=O)(=O)c3ccc(Cl)cc3)s2)cc1OC -17.9%
CCNc1c(NS(=O)(=O)c2ccc(OC)cc2)c(=O)oc2ccccc12 48%
Oc1ccc(/C=N/Nc2ccccc2)cc1 6.32%
CC(C)c1nnc(NC(=O)CCS(=O)(=O)Cc2ccccc2)s1 21.5%
CC(=O)NS(=O)(=O)c1ccc(NC(=O)c2cc(-c3cccs3)nc3ccccc23)cc1 5.92%
O=C(Cn1ccc(C(F)(F)F)n1)Nc1ccc(S(=O)(=O)NCc2ccco2)cc1 11.5%
CCC(C)n1nccc1NC(=O)C(C)Cl (stereo unspecified) -9.12%
O=C(Nc1cccc(-c2nc3cccnc3s2)c1)C1c2ccccc2Oc2ccccc21 21.1%
Nc1cc(OC(=O)c2ccc(F)cc2)nn1S(=O)(=O)c1ccc(F)cc1 -2.53%
CC(C)(C)n1nnnc1C(c1cc2cc3c(cc2[nH]c1=O)OCCO3)N1CCSCC1 (stereo unspecified) 8.61%
Cc1cc(C(C#N)c2ccccc2F)n2ncnc2n1 (stereo unspecified) -3.6%
C=CCc1c(C)nc(C)nc1N/N=C/c1ccc(N(C)C)cc1 3.93%
COc1ccc(S(=O)(=O)N(C)c2ccc(C(=O)N3CCOCC3)cc2)cc1 -2.72%
CCCCOc1ccc(C2CC(=O)N(C)C2=O)cc1 (stereo unspecified) 15.5%
CC[C@H]1OC(=O)[C@H](C)[C@@H](O[C@H]2C[C@@](C)(OC)[C@@H](O)[C@H](C)O2)[C@H](C)[C@@H](O[C@@H]2O[C@H](C)C[C@H](N(C)C)[C@H]2O)[C@](C)(OC)C[C@@H](C)C(=O)[C@H](C)[C@@H](O)[C@]1(C)O 21.8%
NC(=O)c1ccccc1NC(=O)COc1ccc2c(c1)OCO2 -15.4%
CCCN(Cc1ccccc1)C(=S)Nc1ccc(SC(F)F)cc1 -28.4%
c1ccc2c(OCCCN3CCCCCC3)cccc2c1 11.3%
C[C@H](NC(=O)c1nc[nH]c1C(=O)NCc1ccc(CNC(=O)OC(C)(C)C)cc1)c1ccccc1 -35%
CC(C)(C)OC(=O)N[C@@H](Cc1ccccc1)[C@H](O)c1ccco1 -13%
Cc1ccccc1-c1nc(CN2CCC(C(=O)O)CC2)c(C)o1 -19.8%
CC(O/N=C/c1ccc(OC(F)F)cc1)C(=O)Nc1cccc(S(=O)(=O)N2CCOCC2)c1 (stereo unspecified) 10.4%
Fc1ccc(-n2c(-c3ccc4ccccc4n3)n[nH]c2=S)cc1Cl 28.2%
Nc1nc(CN2CCCCC2)cs1 18.1%
CCCn1c2c(c(=N)c3c1CCC3)CCCC2 8.27%
COc1ccc(C2OC(=O)CC2C(=O)NCc2ccc(F)cc2)cc1OC (stereo unspecified) 4.42%
Cc1ccc2oc3c(c(=O)c2c1)C(c1cccs1)N(CCCN(C)C)C3=O (stereo unspecified) -22.4%
CC(=O)N1CCN(c2cc3c(cc2F)c(=O)c(C(=O)O)cn3C2CC2)CC1 408%
CC(C)C[C@@H](CN1CCC[C@@H]1CN1C(=O)C(=O)NC[C@@H]1Cc1ccccc1)N1C[C@H](Cc2ccc(O)cc2)N(CC2CCCCC2)C(=O)C1=O -8.76%
CCCC(=O)c1c[nH]c(C(=O)N2CCOCC2)c1 -22.5%
CCC(=NCCc1ccc(OC)c(OC)c1)C1=C(O)CC(C)(C)CC1=O -14.1%
N#Cc1nc(-c2ccccc2Cl)oc1N1CCN(C(=O)c2ccco2)CC1 -6.45%
C1=C(CCNc2ncnc3c2cnn3-c2ccccc2)CCCC1 -9.98%
O=C(NNc1ncnc2c1cnn2-c1ccccc1)c1cccs1 2.73%
COc1cccc(C(=O)N(CN2CCCC2=O)c2cccc(Cl)c2)c1OC 2.99%
O=C(Nc1ccc(Cl)c(C(F)(F)F)c1)NC1CC2CCCC(C1)N2C1CC1 (stereo unspecified) 16.9%
CCOc1ncccc1C(=O)N(CC)CC(=O)Nc1ccc(NC(C)=O)cc1 9.92%
CCCCN(C)CCn1c(=S)[nH]c2ncccc2c1=O -6.89%

— PubChem BioAssay AID504941 (Broad Institute, 2011)
